# Screening data deposited in PubChem BioAssay by several laboratories.
# proKLK7 act – proKLK7 zymogen activators, primary screen, biochemical, fluorescence intensity; Kallikrein-7 (Homo sapiens), P49862; purified proKLK7, EDANS-DABCYL substrate fluorescence; 100% is mature enzyme control, 0% vehicle; activation, % at 7 µM; actives 0.9% (n = 370,000);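 active = activation above the mean of all tested compounds plus 3 SD, computed per campaign excluding outliers beyond control limits, cut at about 13% in these data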
# rCAG RNA binder – binders of r(CAG) RNA repeats, primary screen, biochemical, fluorescence; inhibition, % at 3 µM; r(CAG) RNA repeat, TO-PRO-1 dye displacement fluorescence; actives 1.3% (n = 370,000);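 active = inhibition above the plate cutoff, the mean of all test compounds on that plate plus 3 SD, cut at about 35% in these data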;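 note: 0% = DMSO alone and 100% = 100 µM mitoxantrone as full dye displacement; higher means more dye released from RNA so lower well fluorescence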
# GRIN3A LBD mod – binders of NR3A ligand-binding domain, primary screen, biophysical, differential scanning fluorimetry, uHTS. Tm shift relative to glycine control, % at 25 µM. actives 2.5% (n = 340,000). AID 1259313, 2017. NR3A LBD differential scanning fluorimetry, Tm shift; 0% = protein alone, 100% = glycine-bound protein;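 active = melting temperature shift of at least 10% of the positive control shift, at one fixed dose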
# ADAM17 inh – ADAM17 inhibitors, primary screen, biochemical, QFRET; Disintegrin and metalloproteinase domain-containing protein 17 (Homo sapiens), P78536; recombinant ADAM17, EDANS/DABCYL FRET peptide cleavage; inhibition, % at 6.95 µM; actives 0.83% (n = 370,000); AID 720648, 2013;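 active = inhibition above the mean of compounds lying between control limits plus 3 SD, set per campaign, cut at about 8.5% in these data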;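 note: 0% = DMSO-only wells as the low control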
# AHR activator – AHR activators, primary screen, cell-based, luminescence, luciferase reporter, human. AHR-responsive luciferase reporter cells. actives 2.5% (n = 320,000). Aryl hydrocarbon receptor (Homo sapiens), P35869. activation, % at 5 µM; in the data active = activation above about 47%;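 note: 0% = vehicle wells and 100% = reference agonist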
# ADAM10 inh – human ADAM10 inhibitors, primary screen, biochemical, QFRET, HTS; Disintegrin and metalloproteinase domain-containing protein 10 (Homo sapiens), O14672; recombinant ADAM10, EDANS/DABCYL FRET peptide cleavage, 3 h; inhibition, % at 7 µM; actives 0.62% (n = 370,000);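 active = inhibition above a per-campaign cutoff equal to the mean of compounds falling between control-based bounds plus 3 SD, cut at about 20% in these data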;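 note: 0% = DMSO wells while the 100% control is not disclosed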
# Target sequence (O14672 214-748 limits assumed): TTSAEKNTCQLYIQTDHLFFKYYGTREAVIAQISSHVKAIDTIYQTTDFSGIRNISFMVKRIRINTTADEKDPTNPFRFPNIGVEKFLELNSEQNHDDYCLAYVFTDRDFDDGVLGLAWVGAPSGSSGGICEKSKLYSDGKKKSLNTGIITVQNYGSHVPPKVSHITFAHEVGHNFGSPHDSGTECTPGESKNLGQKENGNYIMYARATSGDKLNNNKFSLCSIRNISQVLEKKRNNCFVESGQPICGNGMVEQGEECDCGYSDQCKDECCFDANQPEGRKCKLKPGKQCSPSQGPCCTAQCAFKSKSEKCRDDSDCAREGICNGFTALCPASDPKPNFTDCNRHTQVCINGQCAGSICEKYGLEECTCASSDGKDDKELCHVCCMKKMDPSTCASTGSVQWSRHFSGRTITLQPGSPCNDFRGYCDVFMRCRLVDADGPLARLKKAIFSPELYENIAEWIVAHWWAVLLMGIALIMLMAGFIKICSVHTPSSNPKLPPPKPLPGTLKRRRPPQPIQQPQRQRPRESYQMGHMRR
# AHR act cf – AHR activators, confirmation, cell-based, luminescence, luciferase reporter, human; shares compounds with AHR activator; human cells, AHR-responsive luciferase reporter; activation, % at 9 µM; actives 87% (n = 2,300); in the data active = activation above about 49%;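 note: HepG2 hepatoma cells carrying a DRE-driven firefly luciferase reporter; 0% = vehicle wells and 100% = reference agonist wells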
# PXR act counter – human PXR activators, counter-screen for AHR activator project, cell-based, luciferase luminescence. shares compounds with AHR activator. cell-based PXR reporter. activation, % at 11.6 µM. actives 88% (n = 2,300); in the data active = activation above about 11%;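 note: human hepatoma DPX-2 cells expressing full-length human PXR; 0% = DMSO and 100% = reference agonist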
# Starred values were filed as active, the others as inactive; x = no result shown. Shown are actives, neighbours in structure and some others; about 7% of the full set was active somewhere.
SMILES,proKLK7 act,rCAG RNA binder,GRIN3A LBD mod,ADAM17 inh,AHR activator,ADAM10 inh,AHR act cf,PXR act counter
CC(=O)Nc1cccc(-c2csc(Nc3ccccn3)n2)c1,-1,12,8,1,85*,14,74*,8
COC(=O)[C@]12C[C@H](CC(=O)N3CCN(C(=O)c4ccco4)CC3)C(=O)N(Cc3ccco3)C1=C[C@H](C(C)(C)C)O[C@@H]2C,0,4,x,-2,x,-1,x,x
O=C(Nc1cccc(Cl)c1)Nc1ccnc(-c2cccnc2)n1,0,10,10,-8,148*,9,129*,12*
C=CCN1C(=O)[C@]2(OCCC=C[C@H]2C)c2cc(OC)ccc21,0,-1,x,-3,x,-18,x,x
C/C(=N\NC(=O)c1nnn(-c2nonc2N)c1-c1ccccc1)c1cccnc1,1,-4,0,-3,x,-15,x,x
Cc1[nH]c2ccccc2c1C(=O)/C=C/c1ccccc1Cl,-1,15,27*,7,147*,10,123*,72*
COc1ccccc1/C=C/C(=O)N1CCCC1,0,-1,-6,-7,84*,-31,102*,17*
COc1cccc(C2=NC(C)(C)NC(c3ccccc3O)C2)c1 (stereo not given),0,6,-11,-3,82*,-5,44,52*
CNc1cncc(-c2cccc(C(C)=O)c2)n1,0,2,x,-6,x,-20,x,x
Clc1ccsc1-c1csc(-c2cccnc2)n1,0,3,2,-7,85*,-19,142*,25*
C[C@@H]1CN([C@H](C)CO)S(=O)(=O)c2ccc(Br)cc2O[C@H]1CN(C)S(C)(=O)=O,1,2,x,0,x,2,x,x
COc1ccccc1NC(=O)c1sc2nc(-c3ccco3)ccc2c1N,x,x,1,x,106*,x,95*,21*
COc1cccc(Cn2cc(COC(=O)N(C)Cc3ccccc3)nn2)c1,0,1,x,-3,x,1,x,x
CC(=O)N1N=C(c2ccccc2)CC1c1ccccc1[N+](=O)[O-] (stereo not given),0,-4,-3,0,35,-8,x,x
Cc1c(C(=O)/C=C/c2cccs2)oc2ccc(F)cc12,0,9,-1,0,81*,1,103*,76*
CN1C(=O)c2cccc(NC(=O)Cc3ccccc3)c2C1=O,-12,2,-1,-62,156*,-251,51*,14*
Oc1ccc(-c2csc(Nc3ccccn3)n2)c(O)c1,4,30,36*,-5,169*,-5,103*,15*
O=C1c2ccccc2-n2c1nc1ccccc1c2=O,0,1,0,1,108*,-1,155*,30*
COc1ccc(CN2CCNC(=O)C2CC(=O)NCc2csc(C)n2)c(F)c1 (stereo not given),0,0,-1,-4,1,-11,x,x
CCCCN(CC)C(=O)CSc1nc2n[nH]c(C)c2c(=N)n1-c1cccc(C)c1,0,0,-2,1,86*,2,46,147*
CC1=C(C(=O)N(C)C)CC(CC(=O)NC2CC2)C(=O)N1Cc1ccccc1 (stereo not given),0,5,x,3,x,-12,x,x
CC(c1ccc(NC(=O)OC(C)(C)C)cc1)c1cn(C)c2ccccc12 (stereo not given),0,0,x,3,x,3,x,x
O=C(N/N=C/c1ccc(O)cc1)c1ccc(COc2cc(Cl)ccc2Cl)o1,-10,2,5,-55,115*,-125,83*,28*
Cc1nn(C)c(C(=O)Nc2ccc(Br)cc2F)c1Br,x,x,-10,x,88*,x,110*,12*
COC(=O)[C@]12C[C@H](CC(=O)NCc3cccs3)C(=O)N(Cc3ccc4c(c3)OCO4)C1=C[C@H](C(C)(C)C)O[C@@H]2C,0,3,x,3,x,7,x,x
SMILES,proKLK7 act,rCAG RNA binder,GRIN3A LBD mod,ADAM17 inh,AHR activator,ADAM10 inh,AHR act cf,PXR act counter
C[C@@H]1CC(=O)NN=C1c1ccc(NN=C(C#N)C#N)cc1,0,5,x,-3,x,-11,x,x
C=CCNc1ccc2c(c1)OC[C@H](Cc1ccccc1)NS2(=O)=O,0,-1,x,-1,x,-4,x,x
CC(=O)Nc1ccc(OCC(C)CN2CCC(C(O)(c3ccccc3)c3ccccc3)CC2)cc1 (stereo not given),0,3,x,0,x,0,x,x
Cc1ccc2c(c1)c1c3n2CCN(C(=O)CCl)C3CCC1 (stereo not given),2,-4,2,-11,113*,-39,98*,17*
Cc1cc(C)nc(Nc2n[nH]c(-c3ccccc3C)n2)n1,0,-1,-1,-2,87*,-10,131*,45*
N/C(=N\c1nc2ccccc2o1)NC(=O)c1ccccc1Br,0,3,3,-2,95*,6,43,28*
O=C(Nc1nncs1)c1cccc(S(=O)(=O)N2CCc3ccccc32)c1,0,17,-17,1,3,5,x,x
Cc1cn2c(N)c(/C=C3\C=Nc4ccccc43)c(=O)nc2s1,1,25,16*,-2,111*,-3,116*,20*
CCn1c(-c2sc(-c3ccccc3)nc2C)n[nH]c1=S,0,0,2,-5,81*,-14,119*,19*
CC(=O)Nc1nc(C)c(-c2csc(Nc3ccccn3)n2)s1,3,13,22*,-7,116*,-17,108*,32*
C=CS(=O)(=O)N[C@@H](CSSC[C@H](NS(=O)(=O)C=C)C(=O)OC)C(=O)OC,0,0,x,-1,x,-1,x,x
CCC1=[N+](CC(=O)c2ccc(C)cc2)CCn2cccc21,2,5,-4,-9,23,-29,x,x
Clc1ccc(-c2n[nH]c3c2CCC3)cc1Cl,0,2,-4,0,100*,6,99*,21*
CN(CCO)c1cccc2c1S(=O)(=O)N(Cc1cn(Cc3cccc(F)c3)nn1)Cc1ccccc1O2,0,5,x,-3,x,-13,x,x
O=C(Nc1ccc(Br)cc1)c1cc(-c2ccncc2)nc2ccccc12,-1,8,2,4,109*,-1,97*,12*
Cc1cccc2sc(NNC(=O)C3COc4ccccc4O3)nc12 (stereo not given),0,8,-6,2,95*,-1,41,20*
